Holding throughout (assay): NCI-60 one-dose screen, 48 h (100 = growth as untreated, 0 = no growth, -100 = all killed)
One assay relates to NCI-H23 lung. The following applies: 10 µM unless noted.
The subject of a further assay is NCI-H226 lung. Particulars: 10 µM unless noted.
The next assay concerns NCI-H322M lung. The following applies: 10 µM unless noted.
For another assay, the system named is HOP-62 NSCLC. The following applies: 10 µM unless noted.
A further assay relates to NCI-H460 lung. Particulars: 10 µM unless noted.
Another assay relates to HOP-92 NSCLC. The following applies: 10 µM unless noted.
The subject of a further assay is NCI-H522 lung. The following applies: 10 µM unless noted.
Another assay has as its system A549/ATCC NSCLC. Particulars: 10 µM unless noted.
The next assay relates to 786-0 renal. Particulars: 10 µM unless noted.
The next assay relates to COLO 205 colon. The following applies: 10 µM unless noted.
A further assay relates to DU-145 prostate. The following applies: 10 µM unless noted.
The next assay deals with K-562 leukemia. Particulars: 10 µM unless noted.
For a further assay, the system named is MALME-3M melanoma. The following applies: 10 µM unless noted.
A further assay deals with MDA-MB-231 breast. Particulars: 10 µM unless noted.
The next assay concerns RXF 393 renal. The following applies: 10 µM unless noted.
In a further assay the test system is SF-268 CNS. Particulars: 10 µM unless noted.
The test system of a further assay is SF-295 CNS. Particulars: 10 µM unless noted.
For a further assay, the system named is SF-539 CNS. The following applies: 10 µM unless noted.
The subject of another assay is UACC-257 melanoma. The following applies: 10 µM.
The next assay relates to M14 melanoma. The following applies: 10 µM unless noted.

This is part of a sample that, as a whole, favours compounds with a hit. Of some 83,000 tested, about 20% had one in any assay.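 Results are percent growth after 48 hours of single-concentration exposure. 100 means growth as in untreated cells, lower positive values show inhibition; negative values down to -100 show cell death.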 Values without a mark were called inactive. Activity calls are given as the source filed them. Rule for the calls: active = growth percent below 10; inactive = the rest.

As to `CC/C(=C(\c1ccc(O)cc1)c1ccc(OCCN(C)CCN(C)C(=O)CCC(=O)c2c(C)[nH]c(/C=C3\N=C(c4ccc[nH]4)C=C3OC)c2C)cc1)c1ccccc1`, the growth was 80.1% in the assay on NCI-H23 lung; 77% with NCI-H226 lung; 70.4% with NCI-H322M lung; 91.3% with HOP-62 NSCLC; 58.2% in the assay on NCI-H460 lung; 58.8% in the assay on HOP-92 NSCLC. Moreover, the growth was 81.9% in the assay with NCI-H522 lung; 76.4% in the assay with A549/ATCC NSCLC; 87.5% in the assay on 786-0 renal; 89.8% in the assay on COLO 205 colon; 46.9% in the assay with DU-145 prostate; 5.83% (active) in the assay on K-562 leukemia. Further, the growth in the assay with MALME-3M melanoma was 55.4%; in the assay with MDA-MB-231 breast, 9.16% (active); in the assay on RXF 393 renal, 66.1%; in the assay with SF-268 CNS, 69.8%; with SF-295 CNS, 95.9%; in the assay on SF-539 CNS it was 63.2%. Also, the growth in the assay with UACC-257 melanoma was 104%; in the assay on M14 melanoma it was 20.7%.

`CCCOC(=O)C1(O)CCCC1`: the growth in the assay on NCI-H23 lung was 106%; in the assay with NCI-H226 lung, 92.9%; with NCI-H322M lung it was 102%; in the assay with HOP-62 NSCLC it was 109%; in the assay on NCI-H460 lung, 108%; with HOP-92 NSCLC it was 89.8%. Moreover, the growth is 75% in the assay on NCI-H522 lung; 105% with A549/ATCC NSCLC; 105% with 786-0 renal; 118% in the assay with COLO 205 colon; 123% in the assay on DU-145 prostate; 110% with K-562 leukemia. The growth is 96.3% with MALME-3M melanoma; 112% in the assay on MDA-MB-231 breast; 103% with RXF 393 renal; 121% in the assay on SF-268 CNS; 105% in the assay on SF-295 CNS; 88.1% in the assay on SF-539 CNS. Also, the results for the growth in the assay with UACC-257 melanoma and in the assay on M14 melanoma were 103% and 107%, respectively.

Consider `N=C(N)c1ccc(-c2ccc(-c3ccc(Cl)cc3)o2)nc1`, for which the growth in the assay with NCI-H23 lung is -81.9% (active); in the assay with NCI-H226 lung it was -68.2% (active); in the assay on NCI-H322M lung, -94.5% (active); with HOP-62 NSCLC, -85.5% (active); in the assay on NCI-H460 lung it was -91.6% (active); with HOP-92 NSCLC, -87.7% (active). Further, the growth with NCI-H522 lung is -78.9% (active); in the assay with A549/ATCC NSCLC it was -82.8% (active); in the assay on 786-0 renal, -85.1% (active); in the assay with COLO 205 colon, -87.5% (active); in the assay with DU-145 prostate it was -98.4% (active); in the assay with K-562 leukemia, 112%. For the same molecule, the growth in the assay with MALME-3M melanoma is -66.4% (active); in the assay on MDA-MB-231 breast, -90% (active); in the assay with RXF 393 renal it was -98.1% (active); in the assay with SF-268 CNS, -95.6% (active); in the assay with SF-295 CNS, -85.4% (active); in the assay with SF-539 CNS, -92.4% (active). Moreover, the growth with UACC-257 melanoma was -89% (active); with M14 melanoma it was -88.3% (active).

In the case of `CCN(Cc1ccc(CN(CC)C(=O)C(Br)Br)cc1)C(=O)C(Br)Br`, the growth was 43.3% with NCI-H23 lung; 59.1% in the assay with NCI-H226 lung; 26.3% with NCI-H322M lung; 74.8% in the assay with HOP-62 NSCLC; 2.41% (active) with NCI-H460 lung; 60.7% in the assay on HOP-92 NSCLC. Further, the growth was 32.5% in the assay with NCI-H522 lung; 25.2% in the assay on A549/ATCC NSCLC; 59.4% in the assay on 786-0 renal; 3.56% (active) with COLO 205 colon; 14.1% with DU-145 prostate; 27.1% with K-562 leukemia. The growth is 52.6% with MALME-3M melanoma; 28.2% in the assay on MDA-MB-231 breast; 67.9% in the assay on RXF 393 renal; 51.6% with SF-268 CNS; 45.9% in the assay with SF-295 CNS; 53.6% in the assay on SF-539 CNS. Further, the growth with M14 melanoma is 24.9%.

For `CC1CCc2c(sc(NC(=O)CSc3nnc4ccccn34)c2C(N)=O)C1` (stereo not given), the growth is 109% in the assay with NCI-H23 lung; 103% in the assay with NCI-H226 lung; 121% with NCI-H322M lung; 110% in the assay with HOP-62 NSCLC; 106% in the assay on NCI-H460 lung; 97.8% with HOP-92 NSCLC. Besides, the growth in the assay on NCI-H522 lung was 108%; with A549/ATCC NSCLC it was 118%; in the assay with 786-0 renal, 115%; in the assay with COLO 205 colon, 126%; in the assay on DU-145 prostate, 144%; in the assay on K-562 leukemia, 117%. Further, the growth with MALME-3M melanoma is 181%; in the assay on MDA-MB-231 breast, 102%; with RXF 393 renal, 1.36% (active); with SF-268 CNS, 109%; in the assay on SF-295 CNS, 93.6%; in the assay with SF-539 CNS it was 137%. Moreover, the growth in the assay on M14 melanoma is 117%.

Regarding `CCN(CC)S(=O)(=O)c1ccc2[nH]c(=O)cc(C(=O)Nc3ccc(OC)cc3OC)c2c1`, the growth with NCI-H23 lung is 97.8%; with NCI-H226 lung, 100%; in the assay with NCI-H322M lung, 116%; in the assay on HOP-62 NSCLC it was 105%; in the assay with NCI-H460 lung it was 123%; in the assay on HOP-92 NSCLC, 77.8%. Also, the growth in the assay on NCI-H522 lung is 105%; in the assay on A549/ATCC NSCLC, 110%; with 786-0 renal, 107%; in the assay on COLO 205 colon, 110%; in the assay on DU-145 prostate, 157%; in the assay on K-562 leukemia, 115%. Besides, the growth was 118% with MALME-3M melanoma; 98.3% with MDA-MB-231 breast; 9.24% (active) with RXF 393 renal; 95% in the assay with SF-268 CNS; 97.9% in the assay with SF-295 CNS; 133% in the assay with SF-539 CNS. Also, the growth in the assay on M14 melanoma was 109%.

Regarding `C=C1C(=O)O[C@H]2[C@H]1CC/C(Cn1cc(-c3ccc(N)cc3)nn1)=C\CC[C@@]1(C)O[C@@H]21`, the growth in the assay on NCI-H23 lung was 22.3%; in the assay with NCI-H226 lung it was -14.3% (active); in the assay with NCI-H322M lung, 78.9%; in the assay with HOP-62 NSCLC it was 51.4%; with NCI-H460 lung, 74%; in the assay on HOP-92 NSCLC, -44.3% (active). In addition, the growth in the assay with NCI-H522 lung is -73.2% (active); in the assay with A549/ATCC NSCLC, 48.6%; in the assay on 786-0 renal, -61.3% (active); with COLO 205 colon, -63.5% (active); in the assay on DU-145 prostate, 4.28% (active); in the assay on K-562 leukemia it was 6.36% (active). In addition, the growth in the assay on MALME-3M melanoma was -23.1% (active); with MDA-MB-231 breast it was 4.85% (active); in the assay with RXF 393 renal it was -67.1% (active); in the assay on SF-268 CNS, 16.6%; with SF-295 CNS it was 67.6%; with SF-539 CNS it was -18.7% (active). The growth with M14 melanoma was -18.2% (active).

With `COc1ccc(/C(=N/O)c2cc(F)c(F)c(OC)c2F)cc1O`, the growth in the assay with NCI-H23 lung was 39.2%; in the assay on NCI-H226 lung it was 85.7%; in the assay on NCI-H322M lung it was 46%; in the assay with HOP-62 NSCLC, 21.5%; in the assay with NCI-H460 lung, 9.72% (active); with HOP-92 NSCLC, 50.8%. The growth was -56.7% (active) in the assay on NCI-H522 lung; 42% in the assay on A549/ATCC NSCLC; 45% in the assay with 786-0 renal; 62.1% with COLO 205 colon; 16.9% with DU-145 prostate; 10.3% in the assay with K-562 leukemia. Besides, the growth in the assay with MALME-3M melanoma was 60.7%; in the assay on MDA-MB-231 breast, 47.8%; with RXF 393 renal it was 16.7%; with SF-268 CNS, 48.1%; in the assay on SF-295 CNS, 1.83% (active); in the assay with SF-539 CNS it was -22.8% (active). The growth with M14 melanoma is 15.4%.

For the origin of these results see PubChem BioAssay (NCI).
